From PubChem BioAssay (NCI)
About 83,000 compounds went through this panel and 20% of them were active in at least one assay; those are over-represented in the sample as a whole.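 Values shown are percent growth following 48 h exposure of cells in 96-well plates to a single concentration of compound; below 10 was considered active.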 A number with no mark means an inactive call. The source made the active and inactive calls.

What was measured:
Experiment in all cases: NCI-60 one-dose screen, 48 h (100 = growth as untreated, 0 = no growth, -100 = all killed)
Details in all cases: 10 µM unless noted
[1] = tested on: DU-145 prostate
[2] = tested on: K-562 leukemia
[3] = tested on: MALME-3M melanoma
[4] = tested on: MDA-MB-231 breast
[5] = tested on: RXF 393 renal
[6] = tested on: SF-268 CNS
[7] = tested on: SF-295 CNS
[8] = tested on: SF-539 CNS
[9] = tested on: UACC-257 melanoma
[10] = tested on: M14 melanoma
[11] = tested on: HCT-15 colon
[12] = tested on: HT29 colon
[13] = tested on: SNB-75 CNS
[14] = tested on: SNB-19 CNS
[15] = tested on: PC-3 prostate
[16] = tested on: SK-MEL-5 melanoma
[17] = tested on: UACC-62 melanoma
[18] = tested on: LOX IMVI melanoma
[19] = tested on: SK-MEL-28 melanoma
[20] = tested on: U251 CNS

SMILES | growth [1] | growth [2] | growth [3] | growth [4] | growth [5] | growth [6] | growth [7] | growth [8] | growth [9] | growth [10] | growth [11] | growth [12] | growth [13] | growth [14] | growth [15] | growth [16] | growth [17] | growth [18] | growth [19] | growth [20]
O=C1C(=O)N(CCCCn2cc(CO)nn2)c2ccccc21 | 108% | 98.4% | 97.7% | 98.2% | 99.7% | 101% | 102% | 101% | 105% | 94.5% | 102% | 103% | 72.3% | 99.5% | 98.3% | 101% | 99.3% | 92.1% | 109% | 
Cc1cc(-c2nc3ccccc3s2)ccc1NC(=O)COc1ccc(Cl)cc1 | 130% | 93.7% | 106% | 96.9% | 139% | 109% | 120% | 105% | 120% | 100% | 92.7% | 101% | 84.4% |  | 83.2% | 98.8% | 96.1% | 94.5% | 114% | 94.1%
CCCCCCCCCCCCCCCC(=O)OCC1OC(n2cnc3c(=S)nc(N)[nH]c32)C(OC(=O)CCCCCCCCCCCCCCC)C1OC(=O)CCCCCCCCCCCCCCC (stereo not drawn) | 39.8% | 15.9% | 82.6% | 47.4% | 164% | 67.2% | 21.1% | 79.9% | 88.7% | 34.1% | 55.1% | 37.7% | 78.2% |  | 78.8% | 96.7% | 31.7% | 21.7% | 130% | 83.7%
CSc1nc(NCCO)c(C#N)c(-c2cccc(N)c2)n1 | 106% | 94.4% | 101% | 86.4% | 113% | 96.2% | 96.9% | 91.7% | 100% | 100% | 98.1% | 108% | 58.5% | 96% | 94.7% | 96.5% | 94.8% | 93.5% | 116% | 
O=C1/C(=C\c2cn(C(=O)c3ccc(Cl)cc3)c3ccccc23)c2ccccc2N1c1c(Cl)cccc1Cl | 120% | 115% | 106% | 103% | 151% | 99.9% | 127% | 104% | 123% | 104% | 66.3% | 103% | 82.3% |  | 71.9% | 107% | 95.4% | 97.7% | 113% | 88.4%
COc1ccc2c(c1)C(=O)/C(=C/c1cccc(OCC(=O)Nc3nc4c(s3)CCCC4)c1)O2 | 32.9% | -46.8% (active) | -67.6% (active) | 23.5% | -43.8% (active) | -26.9% (active) | 52.1% | -83.2% (active) | -22.4% (active) | -27.4% (active) | -15.7% (active) | -74.3% (active) | 19% |  |  |  | 79.1% | -70.3% (active) | 38.1% | 41.9%
COc1ccc(C2c3ccc4ccccc4c3Oc3ncnc(N)c32)cc1 (stereo not drawn) | 102% | 41.2% | 93.1% | 64.8% | 85.5% | 86.2% | 87% | 88.2% | 98.5% | 83% | 88.5% | 104% |  | 91.2% | 71.9% | 85.5% | 66.9% | 76.5% | 91.9% | 92.8%
CC[C@H](Nc1ncnc(N)c1C(N)=O)c1nc2cccc(NCc3ccc(C(=O)NO)cc3)c2c(=O)n1-c1ccccc1 | 97.6% | 55.6% | 67.2% | 83.8% | 55.2% | 90.1% | 93.2% | 75.1% | 63.4% | 95.9% | 105% | 88.7% |  | 68.2% | 92.1% | 87.9% | 63.3% | 103% | 69.2% | 52.9%
Cc1ccc2c(c1)C(=O)/C(=C/c1ccc(OCC(=O)c3ccccc3)cc1)O2 | 107% | 106% | 114% | 84% | 89% | 101% | 78.8% | 92.9% | 90.1% | 95.8% | 75.3% | 101% | 109% |  |  | 86.9% | 63.8% | 102% | 112% | 99.1%
Nc1cc(O)cc2cccnc12 | 107% | 88% | 89.8% | 78.5% | 135% | 107% | 95.4% | 101% | 91.2% | 83.8% | 110% | 106% |  | 79.4% | 78.7% | 72.4% | 89.5% | 51.2% | 112% | 86.7%
Brc1cccc(-c2nc(-c3ccc4c(c3)OCCO4)co2)c1 | 88.2% [25 µM] | 18.5% [25 µM] | 50.2% [25 µM] | 47.5% [25 µM] | 66.2% [25 µM] | 73.6% [25 µM] | 52.4% [25 µM] | 52.2% [25 µM] | 87.3% [25 µM] | 46% [25 µM] | 34.5% [25 µM] | 17.1% [25 µM] |  | 63.1% [25 µM] | 74% [25 µM] | 57.6% [25 µM] | 44.6% [25 µM] | 45.4% [25 µM] | 72.9% [25 µM] | 43.3% [25 µM]
NS(=O)(=O)c1ccc(-n2ncc3c(=O)[nH]c(CN4CCN(c5cc6c(cc5F)c(=O)c(C(=O)O)cn6C5CC5)CC4)nc32)cc1 | 110% | 95.8% | 105% | 85.8% | 98.2% | 91.6% | 91.8% | 97% | 105% | 92.9% | 89.7% | 101% |  | 94.9% | 82.5% | 96.7% | 74% | 97.2% | 93.5% | 102%
CC(C)(C)n1cc(-c2ccnc(NCCNS(=O)(=O)c3ccccc3)c2)c(-c2cccc(O)c2)n1 | 68.9% | 7.69% (active) | 59.4% | 42.7% | 61.6% | 63.3% | 48.3% | 52.2% | 65.8% | 53.9% | 9.17% (active) | 15.6% |  | 80.8% | 41.5% | 23.2% | 70.1% | 20.4% | 60.4% | 52%
C=C1C(=O)O[C@H]2[C@H]1CC/C(Cn1cc(Cc3c[nH]c4ccccc34)nn1)=C\CC[C@@]1(C)O[C@@H]21 | 20% | -12.9% (active) | -40.6% (active) | 1.06% (active) | -33.3% (active) | 35.1% | 79.3% | -55.4% (active) | 43.8% | 10.2% | -25.9% (active) | 3.04% (active) |  | 65.4% | 38.7% | 24.9% | 38% | -76.2% (active) | 20% | 37.6%
